Drawing on publication PMC7862700, “An all-to-all approach to the identification of sequence-specific readers for epigenetic DNA modifications on cytosine”, this text covers binding signal for 2 sequences.

Holding throughout (assay): DAPPL (digital affinity profiling via proximity ligation, sequencing); 10 mM Tris-HCl pH 7.5, 50 mM NaCl, 1 mM DTT, 4% glycerol, room temperature, 30 min; GST-TFs on glutathione beads, 16-mer random dsDNA library, 0.1% formaldehyde crosslink after washing; high values mean tight binding
Assay [1] has as its target T1, GABPA (Homo sapiens, UniProt Q06546 1-454).
T1 sequence: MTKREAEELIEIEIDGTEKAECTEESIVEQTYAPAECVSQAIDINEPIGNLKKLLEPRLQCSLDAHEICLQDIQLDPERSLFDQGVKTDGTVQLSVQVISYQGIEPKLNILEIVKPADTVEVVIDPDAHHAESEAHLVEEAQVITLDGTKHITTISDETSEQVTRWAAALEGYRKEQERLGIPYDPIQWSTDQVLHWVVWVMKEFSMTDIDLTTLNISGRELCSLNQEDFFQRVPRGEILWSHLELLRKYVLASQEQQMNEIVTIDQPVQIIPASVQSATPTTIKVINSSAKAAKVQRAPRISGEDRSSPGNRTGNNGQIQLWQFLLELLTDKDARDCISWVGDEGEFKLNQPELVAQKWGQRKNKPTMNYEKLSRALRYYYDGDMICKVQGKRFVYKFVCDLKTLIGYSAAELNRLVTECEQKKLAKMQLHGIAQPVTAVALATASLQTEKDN
Particulars: protein: recombinant; tags: N-terminal GST; dsDNA, one strand shown. In outline:
(§1)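 Human transcription factors carrying a GST fusion were produced in yeast, bound to glutathione beads, tagged with DNA barcodes and pooled together with a tag-only sample. Each pool was held with 200 nmole of a random double-stranded 16-mer DNA library in Tris/NaCl/DTT/glycerol buffer for 30 min at room temperature, then washed, crosslinked in 0.1% formaldehyde, proximity-ligated with BsaI/T4 ligase (1 h, 37 °C), PCR-amplified and sequenced on an Illumina NextSeq500. Binding signal is the read frequency of each hexamer for a given factor divided by its frequency in the tag-only sample.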

Assay [2] deals with T2, ERG (Homo sapiens, UniProt P11308 1-479).
T2 sequence: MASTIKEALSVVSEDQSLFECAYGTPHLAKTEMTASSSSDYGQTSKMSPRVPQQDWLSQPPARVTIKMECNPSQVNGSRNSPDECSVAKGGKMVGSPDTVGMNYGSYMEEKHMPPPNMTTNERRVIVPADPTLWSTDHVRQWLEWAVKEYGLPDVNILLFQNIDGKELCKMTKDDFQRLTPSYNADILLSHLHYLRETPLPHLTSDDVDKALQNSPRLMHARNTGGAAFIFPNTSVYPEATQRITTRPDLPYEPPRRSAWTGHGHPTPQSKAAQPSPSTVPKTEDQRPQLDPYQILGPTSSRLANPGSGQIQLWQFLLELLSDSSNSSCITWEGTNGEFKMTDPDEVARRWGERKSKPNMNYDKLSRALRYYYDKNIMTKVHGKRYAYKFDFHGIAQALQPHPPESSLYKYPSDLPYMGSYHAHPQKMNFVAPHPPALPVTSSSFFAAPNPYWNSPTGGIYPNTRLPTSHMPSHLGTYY
Particulars: protein: recombinant; tags: N-terminal GST; dsDNA, one strand shown. In outline: as §1

In assay [3] the target is T3, FEV (Homo sapiens, UniProt Q99581 1-238).
T3 sequence: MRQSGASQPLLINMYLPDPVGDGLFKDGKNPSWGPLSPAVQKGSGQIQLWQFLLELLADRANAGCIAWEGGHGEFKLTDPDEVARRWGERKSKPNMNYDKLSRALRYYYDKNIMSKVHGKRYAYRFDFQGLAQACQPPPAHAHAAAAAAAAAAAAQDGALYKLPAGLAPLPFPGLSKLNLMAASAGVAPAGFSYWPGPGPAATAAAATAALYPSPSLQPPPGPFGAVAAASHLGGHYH
The conditions noted are these: protein: recombinant; tags: N-terminal GST; dsDNA, one strand shown. Put shortly:
as §1

For assay [4], the target named is HSF1 (Homo sapiens, UniProt Q00613 1-529). Particulars: protein: recombinant; tags: N-terminal GST; chain copies: 3; dsDNA, one strand shown. Put shortly:
as §1

Assay [5] has as its target T4, SPIC (Homo sapiens, UniProt Q8N5J4 1-248).
T4 sequence: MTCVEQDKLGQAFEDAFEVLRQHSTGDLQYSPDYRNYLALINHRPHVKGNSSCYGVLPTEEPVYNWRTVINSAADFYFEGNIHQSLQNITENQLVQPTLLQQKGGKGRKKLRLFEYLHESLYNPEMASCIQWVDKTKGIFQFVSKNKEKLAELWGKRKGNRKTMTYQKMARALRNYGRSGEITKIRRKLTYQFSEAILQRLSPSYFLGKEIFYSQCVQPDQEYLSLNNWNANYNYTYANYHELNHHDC
The conditions noted are these: protein: recombinant; tags: N-terminal GST; dsDNA, one strand shown. In outline:
as §1

The target in assay [6] is CRX (Homo sapiens, UniProt O43186 1-299). Particulars: protein: recombinant; tags: N-terminal GST; dsDNA, one strand shown. Put shortly:
as §1

The target of assay [7] is ETV1 (Homo sapiens, UniProt P50549 1-477). Particulars: protein: recombinant; tags: N-terminal GST; dsDNA, one strand shown. In outline: as §1
Chain of ETV1 (P50549 whole entry): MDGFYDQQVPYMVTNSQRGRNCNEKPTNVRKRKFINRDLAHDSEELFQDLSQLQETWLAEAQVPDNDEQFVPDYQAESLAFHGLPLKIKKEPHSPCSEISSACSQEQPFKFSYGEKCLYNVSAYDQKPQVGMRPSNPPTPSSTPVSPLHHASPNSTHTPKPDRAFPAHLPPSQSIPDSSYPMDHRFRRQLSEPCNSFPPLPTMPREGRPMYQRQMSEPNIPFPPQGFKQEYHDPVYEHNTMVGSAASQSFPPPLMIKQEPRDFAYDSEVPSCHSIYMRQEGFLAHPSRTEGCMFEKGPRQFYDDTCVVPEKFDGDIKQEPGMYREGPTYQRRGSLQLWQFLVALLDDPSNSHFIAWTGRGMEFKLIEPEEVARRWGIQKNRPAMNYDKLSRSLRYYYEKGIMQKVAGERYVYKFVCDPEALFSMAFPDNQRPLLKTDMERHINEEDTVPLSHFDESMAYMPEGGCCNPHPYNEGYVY
Assay [8] addresses T5, ERF (Homo sapiens, UniProt P50548 1-548).
T5 sequence: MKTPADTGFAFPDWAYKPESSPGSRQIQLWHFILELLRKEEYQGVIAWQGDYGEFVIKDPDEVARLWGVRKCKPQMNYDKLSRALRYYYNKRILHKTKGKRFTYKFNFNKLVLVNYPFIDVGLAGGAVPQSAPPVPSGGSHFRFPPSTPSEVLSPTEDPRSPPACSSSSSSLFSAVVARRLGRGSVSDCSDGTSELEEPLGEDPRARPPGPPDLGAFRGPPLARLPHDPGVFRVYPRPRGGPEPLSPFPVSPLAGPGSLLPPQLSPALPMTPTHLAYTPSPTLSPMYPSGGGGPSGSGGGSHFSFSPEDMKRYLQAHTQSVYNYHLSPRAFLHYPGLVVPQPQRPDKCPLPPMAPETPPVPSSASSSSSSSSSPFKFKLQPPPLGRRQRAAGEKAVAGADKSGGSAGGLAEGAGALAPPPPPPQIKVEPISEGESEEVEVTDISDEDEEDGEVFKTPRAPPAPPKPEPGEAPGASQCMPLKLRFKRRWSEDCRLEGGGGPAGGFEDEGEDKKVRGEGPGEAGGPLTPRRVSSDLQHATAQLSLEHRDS
Particulars: protein: recombinant; tags: N-terminal GST; dsDNA, one strand shown. In outline:
as §1

The target of assay [9] is T6, ETV3L (Homo sapiens, UniProt Q6ZN32 1-361).
T6 sequence: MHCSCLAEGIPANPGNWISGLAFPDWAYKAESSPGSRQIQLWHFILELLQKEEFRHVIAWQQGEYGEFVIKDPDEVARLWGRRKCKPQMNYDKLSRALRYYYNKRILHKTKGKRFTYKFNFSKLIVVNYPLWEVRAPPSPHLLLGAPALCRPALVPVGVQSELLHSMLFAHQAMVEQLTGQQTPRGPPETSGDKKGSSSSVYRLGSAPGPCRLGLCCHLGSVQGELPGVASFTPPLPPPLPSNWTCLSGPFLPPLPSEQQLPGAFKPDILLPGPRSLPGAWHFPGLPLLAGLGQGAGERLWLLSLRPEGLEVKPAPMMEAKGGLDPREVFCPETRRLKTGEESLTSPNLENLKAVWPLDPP
The conditions noted are these: protein: recombinant; tags: N-terminal GST; dsDNA, one strand shown. Put shortly:
as §1

Assay [10] concerns the target T7, ETS2 (Homo sapiens, UniProt P15036 1-469).
T7 sequence: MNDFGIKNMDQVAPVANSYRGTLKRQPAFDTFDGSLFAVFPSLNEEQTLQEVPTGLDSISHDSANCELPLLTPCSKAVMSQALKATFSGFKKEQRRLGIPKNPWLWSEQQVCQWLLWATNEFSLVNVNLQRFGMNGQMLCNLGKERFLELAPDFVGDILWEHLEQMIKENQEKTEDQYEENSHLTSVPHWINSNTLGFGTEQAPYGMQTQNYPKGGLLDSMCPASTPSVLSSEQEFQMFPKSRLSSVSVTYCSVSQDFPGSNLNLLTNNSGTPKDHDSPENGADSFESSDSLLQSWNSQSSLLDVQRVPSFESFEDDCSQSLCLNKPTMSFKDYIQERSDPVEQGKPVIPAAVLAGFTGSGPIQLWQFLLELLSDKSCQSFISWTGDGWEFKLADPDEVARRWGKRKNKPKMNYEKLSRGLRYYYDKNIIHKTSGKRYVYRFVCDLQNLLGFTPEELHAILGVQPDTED
The conditions noted are these: protein: recombinant; tags: N-terminal GST; dsDNA, one strand shown. Put shortly: as §1

Assay [11] has as its target T8, ETV7 (Homo sapiens, UniProt Q9Y603 1-341).
T8 sequence: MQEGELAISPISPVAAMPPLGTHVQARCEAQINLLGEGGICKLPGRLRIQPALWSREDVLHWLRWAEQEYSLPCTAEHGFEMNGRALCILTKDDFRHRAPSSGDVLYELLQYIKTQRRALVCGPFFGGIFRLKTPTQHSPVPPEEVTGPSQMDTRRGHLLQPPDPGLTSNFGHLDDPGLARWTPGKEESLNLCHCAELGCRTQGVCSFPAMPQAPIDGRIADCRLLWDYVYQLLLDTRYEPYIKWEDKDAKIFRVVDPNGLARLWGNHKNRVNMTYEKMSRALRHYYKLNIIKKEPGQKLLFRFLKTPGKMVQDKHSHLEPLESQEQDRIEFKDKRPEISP
The conditions noted are these: protein: recombinant; tags: N-terminal GST; dsDNA, one strand shown. Put shortly: as §1

In assay [12] the target is T9, ELK4 (Homo sapiens, UniProt P28324-2 1-405).
T9 sequence: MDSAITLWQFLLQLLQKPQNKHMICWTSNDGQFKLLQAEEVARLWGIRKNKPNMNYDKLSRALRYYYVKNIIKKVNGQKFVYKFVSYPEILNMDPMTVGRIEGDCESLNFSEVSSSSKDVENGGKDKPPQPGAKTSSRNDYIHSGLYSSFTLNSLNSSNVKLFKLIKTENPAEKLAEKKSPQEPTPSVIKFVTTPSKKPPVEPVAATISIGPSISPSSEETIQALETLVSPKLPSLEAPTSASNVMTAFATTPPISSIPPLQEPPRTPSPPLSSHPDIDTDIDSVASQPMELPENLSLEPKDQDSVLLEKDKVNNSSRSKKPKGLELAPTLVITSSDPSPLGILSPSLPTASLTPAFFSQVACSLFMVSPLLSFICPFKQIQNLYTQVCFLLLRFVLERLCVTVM
The conditions noted are these: protein: recombinant; tags: N-terminal GST; dsDNA, one strand shown. In outline: as §1

Chain of HSF1 (Q00613 whole entry): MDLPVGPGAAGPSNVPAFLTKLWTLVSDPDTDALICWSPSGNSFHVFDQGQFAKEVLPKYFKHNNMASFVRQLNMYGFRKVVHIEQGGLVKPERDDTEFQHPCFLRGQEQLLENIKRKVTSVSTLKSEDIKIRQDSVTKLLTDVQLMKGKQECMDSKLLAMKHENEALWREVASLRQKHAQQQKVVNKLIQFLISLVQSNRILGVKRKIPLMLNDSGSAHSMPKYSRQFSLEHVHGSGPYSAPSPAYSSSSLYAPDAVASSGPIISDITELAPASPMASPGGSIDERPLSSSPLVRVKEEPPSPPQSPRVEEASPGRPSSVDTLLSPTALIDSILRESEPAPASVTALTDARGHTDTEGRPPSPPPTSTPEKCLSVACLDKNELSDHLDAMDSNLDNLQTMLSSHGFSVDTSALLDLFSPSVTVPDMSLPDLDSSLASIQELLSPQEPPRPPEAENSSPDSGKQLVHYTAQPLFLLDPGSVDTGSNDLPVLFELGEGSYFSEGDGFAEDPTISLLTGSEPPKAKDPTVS
Chain of CRX (O43186 whole entry): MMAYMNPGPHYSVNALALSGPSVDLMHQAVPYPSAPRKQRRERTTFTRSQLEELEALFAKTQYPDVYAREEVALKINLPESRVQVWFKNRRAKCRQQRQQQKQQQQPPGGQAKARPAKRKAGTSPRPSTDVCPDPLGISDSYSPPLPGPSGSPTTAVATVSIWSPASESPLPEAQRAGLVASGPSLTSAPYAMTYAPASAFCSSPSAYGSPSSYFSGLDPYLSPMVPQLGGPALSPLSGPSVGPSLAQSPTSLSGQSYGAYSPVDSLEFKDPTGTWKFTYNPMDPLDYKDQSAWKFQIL

Regarding TTAGGC, the binding signal in assay [1] is 1.02 fold enrichment (6-mer frequency, TF over GST control); in assay [2], 1.03 fold enrichment (6-mer frequency, TF over GST control); in [3], 1 fold enrichment (6-mer frequency, TF over GST control); in assay [4], 1.37 fold enrichment (6-mer frequency, TF over GST control); in assay [5] it was 1.08 fold enrichment (6-mer frequency, TF over GST control); in [6], 2.06 fold enrichment (6-mer frequency, TF over GST control). For the same sequence, the binding signal is 1.03 fold enrichment (6-mer frequency, TF over GST control) in [7]; 1.02 fold enrichment (6-mer frequency, TF over GST control) in assay [8]; 1.01 fold enrichment (6-mer frequency, TF over GST control) in [9]; 1.01 fold enrichment (6-mer frequency, TF over GST control) in assay [10]; 1.16 fold enrichment (6-mer frequency, TF over GST control) in assay [11].
CCCAGA: the binding signal was 1.31 fold enrichment (6-mer frequency, TF over GST control) in assay [4] and 1.01 fold enrichment (6-mer frequency, TF over GST control) in assay [12].
